Assay outcomes from PubChem BioAssay.
Compounds with a hit are over-represented: about 27% of the library has one in this group of screens.
EphB4 ephrin blk – blocks human EphB4 binding to ephrin-B2; P54760; EphB4 LBD / TNYL-RAW-Alexa532 peptide, fluorescence polarization; inhibition, % at 7 µM; actives 0.15% (n = 97,000);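 active = inhibition above the screen-wide mean inhibition plus 3 SD, cut at about 15% in these data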;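 also: 0% = DMSO wells and 100% = excess unlabeled TNYL-RAW peptide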
CYP2C19 inh – human CYP2C19 inhibition | actives 21% (n = 96,000) | CYP2C19 Supersomes, luciferin-H EGE luminescence, 30 min | inhibition, % at 5 µM | P33261;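 active = CYP2C19 inhibition above a set limit at 5 µM in the primary screen, cut at about 50% in these data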;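 also: plate controls were negative control wells for no effect and 2.5 mM tranylcypromine positive control for full effect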
CYP2C9 activ – CYP2C9 (human) activation; activation factor at 5 µM; recombinant CYP2C9, luciferin-H conversion, luminescence; active compounds read high; factor 1 = untreated enzyme, 0 = blocked; actives 1.4% (n = 96,000); P11712;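 active = activation factor of 2 or more for CYP2C9 at a 5 µM dose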;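 also: 0 = sulfaphenazole-blocked wells and 1 = vehicle-only wells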
Target sequence (P11712 whole entry, looked up): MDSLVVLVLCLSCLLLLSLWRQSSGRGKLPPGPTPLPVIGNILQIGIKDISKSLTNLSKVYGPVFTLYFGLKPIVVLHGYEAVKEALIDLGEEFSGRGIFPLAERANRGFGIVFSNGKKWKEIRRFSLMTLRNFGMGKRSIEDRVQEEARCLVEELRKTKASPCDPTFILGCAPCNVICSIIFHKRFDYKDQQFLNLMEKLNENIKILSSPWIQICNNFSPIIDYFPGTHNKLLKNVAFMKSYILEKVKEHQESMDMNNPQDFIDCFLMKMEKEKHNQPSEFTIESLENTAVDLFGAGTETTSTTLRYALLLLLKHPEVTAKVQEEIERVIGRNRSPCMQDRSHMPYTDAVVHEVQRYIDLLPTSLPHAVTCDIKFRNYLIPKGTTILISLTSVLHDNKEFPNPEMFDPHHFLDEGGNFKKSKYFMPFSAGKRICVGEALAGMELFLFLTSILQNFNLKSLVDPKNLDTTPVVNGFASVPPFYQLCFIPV
CYP2C9 inhib – blocks human cytochrome P450 2C9; P11712; CYP2C9 Supersomes, luciferin-H conversion, luminescence; inhibition, % at 5 µM; actives 20% (n = 96,000); AID 777;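 active = blocking of liver enzyme CYP2C9 beyond about 50% at 5 µM, limit read from the data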
CYP2C19 activ – activators of human cytochrome P450 2C19; P33261; recombinant CYP2C19, luciferin-H EGE luminescence; active compounds read high; 0 = fully inhibited enzyme, 1 = untreated enzyme; 96,000 tested, under 10 active; activation factor at 5 µM;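 active = activation factor of at least 2 at 5 µM in the primary screen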;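 also: 0 = wells with 2.5 mM tranylcypromine and 1 = vehicle-only wells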
An asterisk follows results filed as active; / = not tested or not shown.

SMILES | EphB4 ephrin blk | CYP2C19 inh | CYP2C9 activ | CYP2C9 inhib | CYP2C19 activ
CCOC(=O)c1[nH]c2ccc(Br)cc2c1NC(=O)CCN1CCCCC1 | -2.3 | 9.2 | 0.8 | 19.2 | 0.9
O=C(NCCc1cccc(Cl)c1)c1cccnc1 | 3.6 | 40.4 | 1 | -2.1 | 0.6
O=C(c1ccccc1Cl)N1CCCC(c2nc3c(nnn3Cc3ccccc3)c(=O)[nH]2)C1 (stereo not drawn) | -1.4 | 11.9 | 0.2 | 84.1* | 0.9
O=C(Cc1ncc(C(F)(F)F)cc1Cl)N1CCN(c2cccc(Cl)c2)CC1 | -0.6 | 83.6* | 1.6 | -59.6 | 0.2
CCN1C(=O)/C(=C2\SC(=S)N(CC3CCCO3)C2=O)c2ccccc21 (stereo not drawn) | 10.7 | -3.9 | 0.9 | 8.3 | 1
CCOc1ccc(NC(=O)CN(c2cc(C)cc(C)c2)S(=O)(=O)c2c(C)noc2C)cc1 | 7.3 | / | / | / | /
O=C(CCCOc1ccccc1)N1CCN(c2ccccc2)CC1 | -4.0 | 62.4* | 0.2 | 78.1* | 0.4
Cn1c(CN2CCCCC2)c(C#N)c2ccccc21 | 3.1 | 97.8* | 0.9 | 13.2 | 0
Cc1ccc(Sc2nc(-c3ccccc3)ccc2C#N)cc1 | 2.0 | -1.3 | 0.8 | 18.9 | 1
CCOC(=O)C1=C(C)NC(C)=C(C(=O)OCC)C1c1ccc(OC)cc1 | 1.6 | 69.5* | 0.1 | 88.4* | 0.3
Cc1cc(Br)c(S(=O)(=O)NCCN2CCOCC2)cc1C | -6.4 | 41.3 | 1.1 | -14.4 | 0.6
CCn1c(=O)cc(SCC(=O)Nc2ccc3c(c2)OCO3)c2ccccc21 | 4.6 | 71.3* | 1.2 | -16.7 | 0.3
O=C(c1c(Cl)nc2sccn12)N(C(=O)c1c(Cl)nc2sccn12)c1ccc(Cl)cn1 | 1.3 | 100.3* | 0 | 100.3* | 0
Cc1cccc(CCNC(=O)C2CCCN(S(=O)(=O)c3cnc[nH]3)C2)c1 (stereo not drawn) | 1.9 | 92.5* | 0.2 | 77.2* | 0.1
COc1ccc(N2C(=O)CSC23C(=O)N2c4c(cccc43)C(C)=CC2(C)C)cc1 (stereo not drawn) | 3.5 | 97.8* | 0.2 | 79.8* | 0
c1ccc(C(c2nnnn2Cc2ccco2)N2CCN(c3nc4ccccc4s3)CC2)cc1 (stereo not drawn) | 5.4 | / | / | / | /
CCn1c(SCC(N)=O)nc2ccccc2c1=O | -6.8 | -10.8 | 1.1 | -7.9 | 1.1
CCSc1nc(N2CCOCC2)c2c(c1C#N)CC(C)(C)N(C)C2 | -10.9 | 50.8* | 0.1 | 87.4* | 0.5
CCc1nc(N)c(C#N)c(-c2ccc(O)c(OC)c2)c1C | -0.5 | 53.2* | 1 | -4.8 | 0.5
O=C(COc1ccc(S(=O)(=O)NCc2ccccc2)cc1Cl)N1CCOCC1 | -8.9 | -11.4 | 0.9 | 14.3 | 1.1
CCOC(=O)N1CCN(C(=O)CSCC(=O)Nc2nc(-c3ccc(Cl)s3)cs2)CC1 | 5.2 | / | / | / | /
CC1(C)CC(=O)C2=C(C1)Nc1ccccc1NC2c1nc2ccccc2[nH]1 (stereo not drawn) | -8.5 | -10.6 | 1.2 | -16.6 | 1.1
c1ccc(-n2c(SCc3nc(-c4cccs4)no3)nnc2-c2ccco2)cc1 | 6.9 | 42.9 | 0.1 | 91.8* | 0.6
Oc1cccc(C=NCc2ccccc2)c1 | -2.4 | 5.6 | 1 | -3.2 | 0.9
Cc1cc(NC(=O)CS(=O)(=O)c2cn(Cc3ccccc3Cl)c3ccccc23)no1 | 6.7 | 40.2 | 0.3 | 67.6* | 0.6
SMILES | EphB4 ephrin blk | CYP2C19 inh | CYP2C9 activ | CYP2C9 inhib | CYP2C19 activ
CCCCOc1ccc(C(C)NC(=O)C2CCCN(S(=O)(=O)CC)C2)cc1 (stereo not drawn) | -5.7 | 14.3 | 0.8 | 15.2 | 0.9
COc1cccc(C2NC(=O)c3sc(=S)n(-c4ccccc4)c3N2)c1 (stereo not drawn) | 0.1 | 56.9* | 0.1 | 88.1* | 0.4
CCc1c(C)nc2ncnn2c1N1CCC(C(=O)Nc2ccc(C)cc2)CC1 | 5.0 | 29.3 | 0.4 | 58.9* | 0.7
Cc1noc(C)c1CS(=O)(=O)c1ccc(Br)cc1 | -9.9 | 98.5* | 0.9 | 5.9 | 0
Cc1nc(Nc2cccc(C(F)(F)F)c2)nc2c1C(=O)CC(C)C2 (stereo not drawn) | 0.5 | -2.8 | 0.9 | 11.2 | 1
Cc1cccc(N2CCN(C(=O)Cc3c(C(=O)O)[nH]c4ccc(Cl)cc34)CC2)c1C | 2.3 | 42.8 | 0.1 | 87.1* | 0.6
C=CCSc1nc(N(CC)CC)c2sccc2n1 | 2.3 | 39.6 | 1 | -2.9 | 0.6
COc1ccc(OC)c(S(=O)(=O)Nc2cc(OC)c(Cl)cc2OC)c1 | 1.3 | 57.1* | 0.4 | 55.5* | 0.4
NS(=O)(=O)c1ccc(NC(=O)CSc2nnc(Cc3cccs3)n2-c2ccccc2)cc1 | 5.9 | -13.4 | 0.9 | 5.1 | 1.1
COCCN(C(=O)Nc1ccccc1)c1ccccc1 | -1.9 | 15.1 | 0.9 | 7.2 | 0.8
CCCOC(=S)NC(=O)c1sc2ccccc2c1Cl | 3.5 | 9.9 | 0.3 | 68.3* | 0.9
COc1cc2c(cc1OC)-c1nnc(C)n1C1(CCCC1)C2 | -0.8 | -5.4 | 0.9 | 10.4 | 1.1
COc1ccc(-c2oc(NC(=O)CCl)c(C#N)c2-c2ccc(OC)cc2)cc1 | 4.6 | 54.3* | 0 | 96.2* | 0.5
CSc1cccc(NC(=O)COc2ccccc2)c1 | -5.9 | 45.1 | 1.1 | -13.9 | 0.5
COc1ccc(OC)c(C(=O)CSc2nc3ncccc3[nH]2)c1 | / | 79.0* | 0.1 | 89.6* | 0.2
O=C(CSc1nc2ccccc2n1CC(=O)N1CCCC1)N1CCN(C(=O)c2ccco2)CC1 | -2.1 | / | / | / | /
COc1ccc(C2=CC(=O)OC3(CCCCC3)O2)cc1 | -3.8 | 95.0* | 0.1 | 87.9* | 0.1
O=C(CCn1c(=O)oc2ccccc21)N1CCOCC1 | -12.8 | -9.7 | 1.1 | -10.3 | 1.1
CC1(C)NC(=O)N(CCSc2ccc(Cl)cc2)C1=O | 3.2 | 92.9* | 0.5 | 50.4* | 0.1
Cc1cc(=O)[nH]c(SCc2nc3ccccc3s2)n1 | 4.4 | 38.2 | 0.8 | 19.7 | 0.6
CCC(O)c1cc2c(cc1NC(=O)c1ccc(C)cc1)OCCO2 (stereo not drawn) | 0.4 | 63.8* | 0.2 | 76.5* | 0.4
NC(=O)[C@H](Cc1cc2ccccc2s1)NC(=O)[C@@H]1CC2(CC(c3cccc(NC(=O)[C@@H]4CCC(=O)N4)c3)=NO2)CN1C(=O)c1ccccc1 (stereo partly drawn) | -1.8 | 40.0 | 0.5 | 45.6 | 0.6
O=C(NCc1cccnc1)C1CCCN(S(=O)(=O)c2ccc(Br)cc2)C1 (stereo not drawn) | -4.6 | 63.0* | 0.5 | 45.7 | 0.4
CCn1cc(S(=O)(=O)CC(=O)Nc2cc(C)ccc2C)c2ccccc21 | -1.9 | 95.5* | 1.8 | -79.8 | 0
O=C(c1ccccc1)N1CCN(S(=O)(=O)N2CCCCC2)CC1 | 6.1 | 86.9* | 0.5 | 48.7 | 0.1
SMILES | EphB4 ephrin blk | CYP2C19 inh | CYP2C9 activ | CYP2C9 inhib | CYP2C19 activ
CSCC[C@H](NC(=O)OC(C)(C)C)c1nnc(SCC(=O)N(C)C)o1 | 5.1 | 3.2 | 1.1 | -8.1 | 1
CCC(C)NC(=O)CCNS(=O)(=O)c1ccc(Br)cc1 (stereo not drawn) | / | 49.0 | 2.2* | -116.4 | 0.5
CN(CC(=O)Nn1cnnc1)S(=O)(=O)c1ccc(Br)cc1 | 4.3 | 82.7* | 0.7 | 34.8 | 0.2
C/C(CC(O)c1ccc2ccccc2n1)=N/O (stereo not drawn) | 0.3 | 1.4 | 0.9 | 8.4 | 1
Cc1cc(C)c(C(N)=O)c(Nc2ccc3c(c2)OCCO3)n1 | -3.3 | / | / | / | /
Nc1nc(SCc2ccc(Cl)cc2Cl)ns1 | 3.3 | / | / | / | /
